Pf Dd2 inh: P. falciparum Dd2 growth inhibition | SYBR Green, 72 h; stronger effect = lower value | activity change, % at 10 µM | 2.3% of 94,000 active | AID 1159554; in the data active = activity change below about -80%
C diff HTS: blocks growth of Clostridium difficile; Clostridium difficile clinical isolate growth, OD600, 24 h; stronger effect = lower value; growth activity, negative = inhibition, % at 16 µg/mL (by protocol); 0.25% of 86,000 active; AID 1259249;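 active = mean growth activity at or below -80% and every replicate also at or below -80%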;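 also: 0% = DMSO wells and -100% = levofloxacin 16 µg/mL wells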
* hit, by the source's call; nt = no result given; ! = a repeat was not active. Shown are actives, neighbours in structure and some others; about 2.4% of the full set was active somewhere.

SMILES | Pf Dd2 inh | C diff HTS
Cc1noc(C)c1NC(=O)N(C)C[C@@H]1Oc2ncc(C#CC(C)(C)O)cc2C(=O)N([C@H](C)CO)C[C@@H]1C | 35 | nt
CCCN(C)C[C@@H]1Oc2ncc(C#Cc3ccc(OC)c(OC)c3)cc2C(=O)N([C@H](C)CO)C[C@@H]1C | -82* | 8
C[C@@H]1CCCCO[C@H](CN(C)CC2CC2)[C@@H](C)CN([C@H](C)CO)C(=O)c2cc(NC(=O)Nc3ccc4c(c3)OCO4)ccc2O1 | -4 | 6
COc1cccc(CN2CCC3(CC2)CN(C(=O)C2CC2)[C@H](CO)c2c3c3ccc(OC)cc3n2C)c1 | -85* | 3
N#C[C@H]1[C@H](c2ccccc2C2=CCCCC2)[C@H](CO)N1S(=O)(=O)c1cccc(F)c1 | -31 | 41
CC(C)CC#Cc1ccc2c(c1)O[C@@H](CN(C)Cc1ccc3c(c1)OCO3)[C@@H](C)CN([C@H](C)CO)S2(=O)=O | -36 | 26
C[C@H](CO)N1C[C@H](C)[C@H](CN(C)Cc2ccc(C(=O)Nc3ccccc3N)cc2)Oc2c(NS(=O)(=O)c3ccccc3)cccc2C1=O | -86* | -4
COc1ccc(NC(=O)Nc2ccc3c(c2)C(=O)N([C@@H](C)CO)C[C@@H](C)[C@@H](CN(C)Cc2ccc(C(F)(F)F)cc2)OCCCC[C@@H](C)O3)cc1 | -83* | -1
COc1ccc(C#Cc2cnc3c(c2)C(=O)N([C@H](C)CO)C[C@H](C)[C@H](CN(C)S(=O)(=O)c2cccs2)O3)cc1OC | -84*! | nt
C[C@@H]1CCCCO[C@@H](CN(C)S(=O)(=O)c2ccc(Cl)cc2)[C@@H](C)CN([C@H](C)CO)C(=O)c2cc(NC(=O)Cc3ccccc3)ccc2O1 | -83* | 5
COc1ccc2c3c([nH]c2c1)[C@H](CO)N(C(C)=O)CC31CCN(C(=O)Nc2ccccc2F)CC1 | -89* | -2
COc1ccc2c3c([nH]c2c1)[C@H](CO)N(C(=O)C1CCCCC1)CC31CCN(Cc2nccs2)CC1 | -88* | -3
COc1ccc(CN(C)C[C@H]2OCCCC[C@@H](C)Oc3ccc(NC(=O)Nc4ccc(C(F)(F)F)cc4)cc3C(=O)N([C@H](C)CO)C[C@H]2C)cc1 | -67 | -22
C[C@@H]1CCCCO[C@@H](CN(C)C(=O)C2CCCCC2)[C@@H](C)CN([C@@H](C)CO)C(=O)c2cc(NC(=O)C3CCCCC3)ccc2O1 | -85* | -1
C[C@@H]1CN([C@@H](C)CO)C(=O)Cc2cc(NC(=O)Nc3cccc4ccccc34)ccc2O[C@H]1CN(C)C | 14 | 3
C[C@@H]1CN([C@H](C)CO)S(=O)(=O)c2ccc(-c3cccc(F)c3)cc2O[C@H]1CN(C)C(=O)C1CC1 | -1 | -1
CCCNC(=O)N1CC2(CN(C(=O)CC)C2)c2c(n(C)c3cc(OC)ccc23)[C@@H]1CO | -2 | -2
COc1ccc2c3c([nH]c2c1)[C@H](CO)N(Cc1ccccn1)CC31CN(C(=O)c2ccccn2)C1 | 5 | 4
CNC(=O)C[C@H]1CC[C@H]2[C@@H](COc3ccc(NC(=O)NC4CCCC4)cc3C(=O)N2C)O1 | 5 | -5
O=C(Nc1ccc(F)cc1)N1CCCCN2[C@@H](CO)[C@@H](c3ccc(-c4ccccc4F)cc3)[C@@H]2C1 | -32 | 29
Cc1noc(C)c1S(=O)(=O)N(C)C[C@H]1Oc2ccc(NS(=O)(=O)c3cn(C)cn3)cc2CC(=O)N([C@@H](C)CO)C[C@@H]1C | -5 | 16
CCCNC(=O)N1[C@H](CO)[C@H](c2ccc(C3=CCCCC3)cc2)[C@@H]1CNC(C)C | -71 | 6
Cc1noc(C)c1S(=O)(=O)Nc1ccc2c(c1)C(=O)N([C@H](C)CO)C[C@@H](C)[C@@H](CN(C)C(=O)Nc1cccc3ccccc13)OCCCC[C@@H](C)O2 | -88* | 5
CCC(=O)N1[C@@H]2c3cccc(=O)n3C[C@@H]2[C@@H](CO)[C@@H]1C(=O)N[C@@H](C)c1ccccc1 | 8 | -1
C[C@H]1CN([C@@H](C)CO)S(=O)(=O)c2ccc(C3=CCCC3)cc2O[C@H]1CN(C)C(=O)CC1CC1 | -33 | 1
SMILES | Pf Dd2 inh | C diff HTS
Cc1ccc(S(=O)(=O)N(C)C[C@H]2Oc3ccc(NC(=O)Cc4cn(C)c5ccccc45)cc3C(=O)N([C@H](C)CO)C[C@H]2C)cc1 | -28 | -7
CCC(=O)Nc1ccc2c(c1)OC[C@H](C)N(C(=O)COC)C[C@H](C)[C@H](OC)CN(C)C2=O | 4 | -2
O=C(C[C@@H]1CC[C@H](NC(=O)Nc2cccc(F)c2)[C@@H](CO)O1)NCC1CC1 | -11 | nt
CC(C)C#Cc1cnc2c(c1)C(=O)N([C@H](C)CO)C[C@@H](C)[C@@H](CN(C)C(=O)Nc1ccccc1)O2 | nt | 14
COc1ccc2c3c([nH]c2c1)[C@H](CO)N(C(=O)Nc1ccc(F)cc1)CC31CN(Cc2ccccc2OC)C1 | -54 | nt
C[C@@H]1CN([C@H](C)CO)C(=O)c2cccc(NS(=O)(=O)c3ccc(Cl)cc3)c2O[C@@H]1CN(C)Cc1ccc(C(=O)Nc2ccccc2N)cc1 | -87* | 2

Bioassay records (PubChem BioAssay)
